# ± gives the standard deviation of the averaged measurements.
# Test system: HCC1569
# Assay: cell number relative to DMSO (% of DMSO); higher = more cells (less growth inhibition / toxicity)
# Settings: concentration: 10 µM; 24 h
# Method in brief: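 HCC1569 and TDF cells (800 per well, 384-well plates, RPMI with 10% FBS) were treated with compounds at 10 µM for 24 h at 37 °C, in triplicate. Cells were fixed in 3.7% formaldehyde and stained with a rabbit anti-H1.0 antibody, an AlexaFluor 647 secondary and DAPI; six fields per well were imaged at ×10. H1.0 nuclear intensity or cell number is expressed as percent of the plate DMSO control, taking the median of replicates. HCC1569 values were smoothed for positional effects.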
# 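Note: TDF denotes transformed human dermal fibroblasts of mesenchymal origin.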
row,SMILES,cell number
1,CCCNC(C)C(=O)Nc1ccccc1C.Cl (stereo not drawn) [Prilocaine hydrochloride],103
2,"Cc1ccc(OCC(O)C(C)NC(C)C)c2c1CCC2.Cl (stereo not drawn) [ICI 118,551 hydrochloride]",101
3,FC(F)(F)c1cc(NC(=S)Nc2ccc(Br)cc2-c2nn[nH]n2)cc(C(F)(F)F)c1,90.3
4,CCOC(=O)c1c(C)[nH]c(C=C2C(=O)Nc3ccccc32)c1C [VEGF Receptor 2 Kinase Inhibitor I],100
5,O=C([O-])c1cc2cc(Cc3cccnc3)ccc2o1.[Na+] [Furegrelate sodium],102
6,Nc1c(Br)cc(Br)cc1CNC1CCC(O)CC1 (stereo not drawn) [Ambroxol],104 ± 5.2
7,CCCCCC(O)C=CC1C(O)CC(O)C1CC=CCCCC(=O)O (stereo not drawn) [8-Epi-prostaglandin F2a],102
8,CCCCCCCCCCCCCC=CC(O)C(CO)NC(=O)CCCCCCCCCCCCCCC (stereo not drawn) [C16 Ceramide],96.6
9,CN1C(C)(C)CCCC1(C)C.O=C(O)C(O)C(O)C(=O)O [Pempidine tartrate],105
10,CS(=O)(=O)O.N=C(N)SCCc1ccc(OCc2ccc([N+](=O)[O-])cc2)cc1,88.6
11,CCCCCCCCCCCCCCCC(=O)NC(CN1CCOCC1)C(O)c1ccccc1 (racemic),103
12,COc1ccc(C=Cc2cc(OC)cc(=O)o2)cc1 [Yangonin],98.9
13,Cl.Oc1ccc(Nc2nc(-c3ccc(Cl)cc3)cs2)cc1 [Sphingosine Kinase Inhibitor],69.3

# — the supplement of paper PMC7156485
